High-throughput results as filed in PubChem BioAssay.
Sampled rows, rich in hits. Any-hit rate of the full collection: about 21%.
IL1B secr inh: inflammasome signaling inhibition, IL-1 beta readout; THP-1 LPS/ATP IL-1B secretion, AlphaLISA, 16 h; stronger effect = lower value; activity change, % at 57.5 µM; hit rate 4.7% among 360,000; AID 743279; in the data active means activity change below about -50%; inconclusive means mostly about -30% to -49%; further: on the % scale 0 is the no-effect control and ±100 the full control effect
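THP-1 cells pretreated 1 hr with compounds (up to 57.5 uM final), then stimulated with LPS (250 ng/mL final) plus ATP (1.25 mM final); secreted IL-1B measured by AlphaLISA after 16 hr, decreased signal indicating inhibition.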
ClpP mod: qHTS Assay for Activators of ClpP | ATP-dependent Clp protease proteolytic subunit (Bacillus subtilis (strain 168)), P80244 | purified B. subtilis ClpP, FRET peptide cleavage, 20 min | Potency, µM (highest dose often 57.5 µM), for inactives: at the top dose activity change, negative = active | hit rate 1.9% among 340,000 | AID 651965, 2013; active means well fitted falling curve with a large enough effect; inconclusive means small, poorly fitted or top-dose-only effect; inactive means no such curve, though single readings can be large or run the other way; further: potency means the concentration at half of the fitted maximal effect; the source files actives as falling curves though it sought activators and does not explain the sign; nearly all actives have a fitted effect of over 65% in size
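ClpP 10 microg/mL final, pH 8 Tris/KCl buffer with BSA, glycerol, Tween-20; compound pinned in; FRET-FV substrate; RT 20 min; Ex320/Em430; ΔFRET vs ADEP 5.8 microM, DMSO, no enzyme.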
DRD3 agonist: activates the human D3 dopamine receptor. D3R DiscoveRx beta-arrestin cells, luminescence, 90 min. P35462. hit rate 0.58% among 410,000. max activation, %; in the data active means max activation above about 30%; further: 0% is about no effect
Target sequence (P35462 whole entry, looked up): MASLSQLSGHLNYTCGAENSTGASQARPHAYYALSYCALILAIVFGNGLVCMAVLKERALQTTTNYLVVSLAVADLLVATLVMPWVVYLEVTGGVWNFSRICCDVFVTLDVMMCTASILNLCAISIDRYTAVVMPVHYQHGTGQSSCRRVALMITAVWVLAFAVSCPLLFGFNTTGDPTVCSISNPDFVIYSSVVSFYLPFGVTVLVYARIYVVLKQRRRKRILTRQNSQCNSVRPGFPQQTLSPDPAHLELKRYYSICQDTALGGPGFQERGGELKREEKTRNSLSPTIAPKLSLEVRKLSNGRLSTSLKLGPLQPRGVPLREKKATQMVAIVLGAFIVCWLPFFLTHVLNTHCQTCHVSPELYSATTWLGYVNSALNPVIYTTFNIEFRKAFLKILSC
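Cells at 1500/well, incubated overnight, then treated with pinned compounds (dopamine as control) for 90 min at 37 degrees C. DiscoveRx reagent added for 30 - 60 minutes at room temperature; luminescence read.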
D3 antag: antagonists of human D3 dopamine receptor; P35462; D3R cells, DiscoveRx beta-arrestin luminescence, antagonist mode; stronger effect = lower value; max response, negative = inhibition, %; hit rate 2.5% among 360,000; AID 652054; in the data active means max response below about -50%; inconclusive means no clear call, values can overlap the other calls; further: on the % scale 0 is the no-effect control and ±100 the full control effect
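Cells plated overnight at 1500 cells/well, then exposed to library compounds with dopamine controls for 90 minutes at 37 degrees C. DiscoveRx reagent added for 30–60 minutes at room temperature; luminescence read, quantitative HTS format.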
TDP1 cell noCPT: qHTS for Inhibitors of human tyrosyl-DNA phosphodiesterase 1 (TDP1): qHTS in cells in absence of CPT | DT40 Tdp1-/- hTDP1 cells, no CPT, ATP luminescence, 48 h | Potency, µM (doses to about 46.2 µM), inactives show at the highest dose activity change, negative = growth inhibition, hits mostly inhibitors | hit rate 15% among 420,000 | AID 686978, 2013; further: potency means the concentration at half of the fitted maximal effect; on the % scale 0 is the no-effect control and ±100 the full control effect; nearly all actives have a fitted effect of over 55% in size
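Camptothecin absent (DMSO only). Human TDP1-complemented DT40 knockout cells, 400 cells/well, 37 °C for minimum 48 hr; ATP measured via CellTiter-Glo, 30 min dark incubation, luminescence.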
TDP1 cell CPT: growth inhibition of DT40 Tdp1-/-;hTDP1 cells with camptothecin (screen for TDP1 inhibitors); chicken DT40 Tdp1-/-;hTDP1 cells + 20 nM CPT, ATP luminescence, 48 h; Potency, µM (top dose mostly 46.2 µM), inactives show at the highest dose activity change, negative = growth inhibition, hits mostly inhibitors; hit rate 12% among 420,000; further: potency means the concentration at half of the fitted maximal effect; on the % scale 0 is the no-effect control and ±100 the full control effect; nearly all actives have a fitted effect of over 55% in size
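Chicken DT40 Tdp1-/- cells complemented with human TDP1, 400 cells/well, exposed to compounds plus 20 nM camptothecin for at least 48 h at 37 C; viability read as ATP content by CellTiter-Glo luminescence.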
* hit, by the source's call. Unless noted, the call rests on the fitted dose curve; in most records, active means well fitted inhibition curve with a large enough effect; inconclusive means small, poorly fitted or top-dose-only effect; inactive means flat fitted curve, though single readings scatter.

What do the screens show for `CC1CCC(NC(=O)CCc2cn(Cc3ccc(F)cc3)c3ccccc23)CC1` (stereo not drawn)?
ClpP mod: inconclusive; DRD3 agonist: -3; TDP1 cell noCPT: inconclusive; TDP1 cell CPT: inconclusive

How did CCN(CC)CCNC(=O)c1cc2c(=O)n(C)c3ccccc3c2n1C do in these assays?
IL1B secr inh: inconclusive; ClpP mod: 4%; DRD3 agonist: -4; D3 antag: 0; TDP1 cell noCPT: inconclusive; TDP1 cell CPT: inconclusive

How did C[C@H](NC(=O)c1nc[nH]c1C(=O)NCc1ccc(CNC(=O)OC(C)(C)C)cc1)C(=O)OC(C)(C)C do in these assays?
IL1B secr inh: -10; ClpP mod: 0%; DRD3 agonist: -2; D3 antag: 11; TDP1 cell noCPT: 16µM*; TDP1 cell CPT: 18µM*

Results for Cc1cccc(N2CCc3c2nc2ccc(Br)cc2c3N)c1 ?
IL1B secr inh: -94*; ClpP mod: inconclusive; DRD3 agonist: -4; D3 antag: -5; TDP1 cell noCPT: inconclusive; TDP1 cell CPT: inconclusive

How did COc1ccccc1NS(=O)(=O)c1cccc(NC(=O)c2[nH]c(C)c(C(C)=O)c2C)c1 do in these assays?
IL1B secr inh: -2; ClpP mod: -1%; DRD3 agonist: 0; D3 antag: 4; TDP1 cell noCPT: 16µM*; TDP1 cell CPT: inconclusive

How did CCOC(=O)c1sc2nc(C)nc(NCc3ccc(Cl)cc3)c2c1C do in these assays?
IL1B secr inh: -67*; ClpP mod: -1%; DRD3 agonist: 9; D3 antag: 4; TDP1 cell noCPT: 21µM*; TDP1 cell CPT: 12µM*

How did COc1cccc(C2=NOC(C(=O)Nc3ccc4c(c3)OCO4)C2)c1OC (stereo not drawn) do in these assays?
IL1B secr inh: 10; ClpP mod: 1%; DRD3 agonist: 4; D3 antag: 0; TDP1 cell noCPT: inconclusive; TDP1 cell CPT: -26%

How did Cc1cccc(NC(=O)CN2C(=O)C3(SCC(=O)N3c3ccccc3)c3ccccc32)c1 (stereo not drawn) do in these assays?
ClpP mod: -5%; DRD3 agonist: -9; TDP1 cell noCPT: inconclusive; TDP1 cell CPT: 23µM*

How did COc1ccc(NC(=O)Nc2nnc(C)s2)cc1 do in these assays?
ClpP mod: 1%; DRD3 agonist: 6; TDP1 cell noCPT: 0%; TDP1 cell CPT: 9%

Results for COc1ccc(NC(=O)N2CCN(S(=O)(=O)c3ccc4c(ccn4C)c3)CC2)c(OC)c1 ?
ClpP mod: -17%; DRD3 agonist: -8

Results for CC(=O)Nc1ccc(/C=C(\C#N)C(=O)NCc2ccccc2)cc1 ?
IL1B secr inh: -68*; ClpP mod: -2%; DRD3 agonist: -2; D3 antag: -21; TDP1 cell noCPT: inconclusive; TDP1 cell CPT: -20%

Results for Cc1cc(C)cc(NC(=O)CSc2nc3c(c(=O)n2C)SC(C)C3)c1 (stereo not drawn) ?
IL1B secr inh: 8; ClpP mod: -10%; DRD3 agonist: -8; D3 antag: inconclusive; TDP1 cell noCPT: -22%; TDP1 cell CPT: -28%

What do the screens show for `O=C(O)C1CSC(c2coc3ccccc3c2=O)N1` (stereo not drawn)?
IL1B secr inh: 1; ClpP mod: inconclusive; DRD3 agonist: -3; D3 antag: -14; TDP1 cell noCPT: inconclusive; TDP1 cell CPT: 26µM*

Results for Cc1ccc(Cl)c(OCCCCN2CCC(C)CC2)c1 ?
IL1B secr inh: 0; ClpP mod: 1%; DRD3 agonist: -8; D3 antag: 4; TDP1 cell noCPT: 10%; TDP1 cell CPT: 15%

How did CCCCc1cc(=O)oc2cc(OCc3cc(OC)c(OC)c(OC)c3)c(Cl)cc12 do in these assays?
IL1B secr inh: 18; ClpP mod: 64%; DRD3 agonist: 5; D3 antag: 116; TDP1 cell noCPT: 15µM*; TDP1 cell CPT: inconclusive
